Data as given in PubChem BioAssay (NCI).
Compounds without any hit were thinned out: in the full panel of roughly 83,000, 20% have a hit.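 Values shown are percent growth following 48 h exposure of cells in 96-well plates to a single concentration of compound; below 10 was considered active.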 A number with no mark means an inactive call. Active and inactive are the calls of the source.

Tested on: SNB-75 CNS
Assay: NCI-60 one-dose screen, 48 h (100 = growth as untreated, 0 = no growth, -100 = all killed)
Settings: 10 µM unless noted

Row | SMILES | growth
1 | COc1ccccc1N1CCN(CC(O)COc2c(Br)c(Br)c(Br)c3c2OC(C)(C)C3)CC1 (centres undefined) | 71%
2 | CC(=O)N[C@@H](CNC(=O)c1cc(NC(=O)c2cc(NC(=O)c3cc(NC(=O)c4nccn4C)cn3C)cn2C)cn1C)CC(=O)Nc1cn(C)c(C(=O)Nc2cc(C(=O)Nc3cc(C(=O)Nc4cc(C(=O)NCCCN(C)CCCNC(=O)c5cccc(C(=O)O)c5)n(C)c4)n(C)c3)n(C)c2)n1 | 107%
3 | O=[N+]([O-])c1ccc(NS(=O)(=O)c2cc(Cl)ccc2Cl)c2ccccc12 | 60.6%
4 | CN1CCN(C(=O)/C=C/c2ccc([N+](=O)[O-])o2)CC1 | 95.2%
5 | CCn1cc(/C=C2\Oc3cc(OCC#N)ccc3C2=O)c2cc(OC)ccc21 | 19.1%
6 | S=c1ssnc1-c1ccccn1 | 36.6%
7 | COc1ccc2c(c1)nnc1c3cccnc3[nH]c21 | -14.2% (active)
8 | COc1cccc(/C=N/C(=S)NC2(C)C3CCC(C3)C2(C)C)c1O (centres undefined) | 90.8%
9 | CC1(C)Cc2c(Br)c(Br)c(Br)c(OCC(O)CN3CCN(c4ccccn4)CC3)c2O1 (centres undefined) | 187%
10 | O=C1OC(c2ccc(-c3ccccc3)cc2)=C/C1=C/C=C/c1ccccc1 | 92.4%
11 | CCCCCn1ncc(-c2c(O)c(O)cc3c(O)c(-c4c(C)cc5c(-c6cnn(CCCCC)n6)c(O)c(O)cc5c4O)c(C)cc23)n1 | 34.2%
12 | CCC1S/C(=N\N=C(/C)c2cc3ccccc3o2)N(c2ccccc2)C1=O (centres undefined) | 102%
13 | CS(=O)(=O)OCC(COS(C)(=O)=O)C(c1ccccc1)c1ccccc1 | 96.2%
14 | CC(=O)c1cc2c(N)c(C(=O)Nc3cccc(Cl)c3)sc2nc1C | 82.6%
15 | ClC1c2ccccc2CCc2ccccc21 | 81.6%
16 | CCOC(=O)C(C)(CSSCC(C)(NC(=O)c1ccc2ccccc2c1)C(=O)OCC)NC(=O)c1ccc2ccccc2c1 (centres undefined) | 107%
17 | COc1ccccc1S(=O)(=O)Nc1ccc2c3c(cc(-c4ccoc4)nc13)C(=O)N2C | 16.6%
18 | CN1CCN(Cn2nc(-c3cc(Cl)cc(Cl)c3Cl)n(/N=C/c3ccc(Cl)cc3)c2=S)CC1 | 107%
19 | Cc1ccn2cc(Cc3cc(=O)oc4c3ccc3ccccc34)c(=O)nc2c1 | 81.4%
20 | C=C1C(=O)O[C@H]2[C@H]1CC/C(COC(=O)c1ccc(Br)cc1)=C\CC[C@@]1(C)O[C@@H]21 | 56%

Row | SMILES | growth
21 | COc1cc2ncnc(Oc3ccc(NC(=O)Nc4ccc(CN5CCOCC5)c(C(F)(F)F)c4)c4ccccc34)c2cc1OC | 46%
22 | Cc1cccc(NC(=O)CCc2ccc(N3C(N)=NC(N)=NC3(C)C)cc2)c1 | 60.2%
23 | CN(C)c1ncc(C#Cc2c(F)cccc2F)c2ccccc12 | 108%
24 | O=C(NC(=S)Nc1ccc(Cl)cc1)c1ccccc1 | 94.9%
25 | COc1cc2nc(C(=O)N3CCCCC3)cc(Nc3ccccc3)c2cc1OC | 97.5%
26 | Oc1ccc(O)c(-[n+]2ccccc2)c1 | 104%
27 | COc1cc2c(/C=C3/C(=O)Nc4ccc(O)cc43)c(Cl)n(Cc3cc(OC)c(OC)c(OC)c3)c2cc1C | 32.2%
28 | N#Cc1c(N)nc2c(c1N)C(c1ccc(Cl)cc1)C1=C(CCCC1=O)N2c1sc2c(c1C#N)CCCC2 (centres undefined) | 91.4%
29 | COc1ccc2c(c1)nnn1c3ncccc3c(N=O)c21 | -23.3% (active)
30 | COc1cc(NC(C)CCCN2C(=O)c3ccccc3C2=O)c2nc(C)ccc2c1OC (centres undefined) | 82.6%
31 | O=C(Nc1ccc(F)cc1)Nc1ccc(Cl)c([N+](=O)[O-])c1 | 46.7%
32 | COc1cc(/C=C/C(=O)c2c(C)n([O-])c3cc(C)c(C)cc3[n+]2=O)cc(OC)c1OC | 50.5%
33 | CCC1S/C(=N\N=C(/C)c2cccs2)N(c2ccccc2)C1=O (centres undefined) | 110%
34 | O=C(Nc1cccc([N+](=O)[O-])c1)c1ccc2ccccc2c1O | 97.4%
35 | CC(C)(C)OC(=O)N1CCN(CCn2cc(C(F)(F)F)c3c(Cl)ncnc32)CC1 | 111%
36 | COc1cc(NC(C)CCCN2C(=O)c3ccccc3C2=O)c2ncccc2c1OC (centres undefined) | 84.8%
37 | CSc1nc(N)nc2c1ncn2C | 96.4%
38 | O=C1C(SCCO)=C(SCCO)C(=O)N1c1ccc(-c2ccccc2)cc1 | 71.9%
39 | OCc1cnccc1NC12CC3CC(CC(C3)C1)C2 | 105%
